According to PubChem BioAssay (NCI):
About 83,000 compounds went through this panel and 20% of them were active in at least one assay; those are over-represented in the sample as a whole.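 How to read the values: 0–100, growth inhibition (40 = 60% inhibited); 0, no net growth; -100 to 0, cell death (-40 = 40% of starting cells died; -100 = all dead).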 Values without a mark were called inactive. Calls of active or inactive are those of the source. How the source made its calls: active means growth percent below 10; inactive means the rest.

What was measured:
Test in all cases: NCI-60 one-dose screen, 48 h (100 = growth as untreated, 0 = no growth, -100 = all killed)
Conditions in all cases: 10 µM unless noted
SK-MEL-2 melanoma = system: SK-MEL-2 melanoma
EKVX NSCLC = system: EKVX NSCLC
SN12C renal = system: SN12C renal
UO-31 renal = system: UO-31 renal
TK-10 renal = system: TK-10 renal
ACHN renal = system: ACHN renal
A498 renal = system: A498 renal
MOLT-4 leukemia = system: MOLT-4 leukemia
SR leukemia = system: SR leukemia
RPMI-8226 leukemia = system: RPMI-8226 leukemia
OVCAR-8 ovarian = system: OVCAR-8 ovarian
OVCAR-5 ovarian = system: OVCAR-5 ovarian
OVCAR-4 ovarian = system: OVCAR-4 ovarian
SK-OV-3 ovarian = system: SK-OV-3 ovarian
IGROV1 ovarian = system: IGROV1 ovarian
OVCAR-3 ovarian = system: OVCAR-3 ovarian
HS 578T breast = system: HS 578T breast
NCI/ADR-RES ovarian = system: NCI/ADR-RES ovarian
T-47D breast = system: T-47D breast
CCRF-CEM leukemia = system: CCRF-CEM leukemia

Structure (SMILES) | growth (SK-MEL-2 melanoma) | growth (EKVX NSCLC) | growth (SN12C renal) | growth (UO-31 renal) | growth (TK-10 renal) | growth (ACHN renal) | growth (A498 renal) | growth (MOLT-4 leukemia) | growth (SR leukemia) | growth (RPMI-8226 leukemia) | growth (OVCAR-8 ovarian) | growth (OVCAR-5 ovarian) | growth (OVCAR-4 ovarian) | growth (SK-OV-3 ovarian) | growth (IGROV1 ovarian) | growth (OVCAR-3 ovarian) | growth (HS 578T breast) | growth (NCI/ADR-RES ovarian) | growth (T-47D breast) | growth (CCRF-CEM leukemia)
O=c1c2ccccc2oc2ccc(OCCCCCN3CCCCCC3)cc12 | 99.4% | 90.4% | 69.4% | 68.1% | 72.2% | 103% | 82.7% | 46.7% | 46.9% | 57.3% | 75.5% | 92% | 73.1% | 93.5% | 77.2% | 87.1% | 88.8% | 77.8% | 58.8% | 
C=CCn1c(SCC(=O)Nc2ccc(C(=O)/C=C/c3cc(OC)c(OC)c(OC)c3)cc2)nnc1-c1ccccc1 | 101% | 95.8% | 93.1% | 78.3% | 108% | 103% | 87.5% | 76.9% | 32.5% | 5.73% (active) | 86.8% | 128% | 111% | 110% | 86.9% | 82.3% | 102% | 102% |  | 
Cc1cc(C)nc(NS(=O)(=O)c2ccc(Nc3ccc4c5c(n(CCCN(C)C)c(=O)c4c3)-c3ccccc3C5=O)cc2)n1 | 108% | 90.5% | 85% | 88.9% | 87.9% | 89.7% | 90.7% | 15.2% | 23.4% | 85.4% |  | 111% | 107% | 96.1% | 74.2% | 83.7% | 93.2% | 98.6% | 102% | 
C1=CC2=CC=C3C=CC=C4C(c5nc6c7ccccc7c7ccccc7c6[nH]5)=CC(=C1)C2C34 (stereo not drawn) | 123% | 93.5% | 94.6% | 62.8% | 127% | 89.6% | 63.7% | 73.3% | 76.3% | 89.5% | 97.7% | 115% | 119% | 93.9% | 86.8% | 93.4% | 93.9% | 92.9% | 60% | 
COc1ccccc1Nc1nnc(-c2ccc(Cl)cc2)o1 | 34.4% | 50.8% | 59.6% | 69.5% | 68.9% | 72.2% | 45.3% | 19.5% | 19.7% | 29.2% | 60.1% | 86.5% | 68.3% | 47.7% | 52.8% | 8.06% (active) | 64.5% | 20.8% | 32.4% | 
Nc1cc(N)nc(SCC(=O)O)n1 | 99.7% | 106% | 103% | 94.4% | 98.2% | 109% | 89.4% | 103% | 92.3% | 102% | 100% | 107% | 106% | 105% | 106% | 111% | 99.6% | 104% | 105% | 
O=C1c2ccccc2C(=O)c2c1oc1c2c(=O)[nH]c2ccccc21 | 76.9% | 27.4% | 70.4% | 60.4% | 97.5% | 65.7% | 104% | 5.55% (active) | 43.8% | 62.7% | 35.6% | 102% | -5.49% (active) | 104% | 55.1% | -14.8% (active) | 88.3% | 40.8% | 22.5% | 
CCCn1cc(/C=N\N=C2\C(=O)Nc3ccc(C)cc32)c2ccccc21 | 35.1% | 50.5% | 49.9% | 60% | 107% | 55.7% | 57.2% | -9.9% (active) | 11.6% | -24.9% (active) |  | 84.6% | 41.8% | 88.4% | 39.4% | 2.1% (active) | 74% | 76.3% | 39.6% | -0.646% (active)
C#CCN1C(=O)c2ccccc2N(CC#C)C12CCN(Cc1cn(CC(=O)Nc3ccccc3C(N)=O)nn1)CC2 | 98.8% | 78.6% | 88.9% | 59.3% | 82.8% | 92.5% | 75.8% | 83.2% | 64.6% | 82.2% | 100% | 89.2% | 89% | 106% | 82.4% | 84.4% | 91.8% | 80.5% | 77% | 
COC(=O)c1cc2c3c(cc(O)c2[nH]1)N(C(=O)C1Cc2cc(OC)c(OC)c(OC)c2N1)CC3CCl (stereo not drawn) | -43% (active) | -31.5% (active) | -88.9% (active) | -97.8% (active) | -89.5% (active) | -56.1% (active) | -42.8% (active) | -11.7% (active) | 8.12% (active) | -13.2% (active) | -50.5% (active) | -61.1% (active) | -98.7% (active) | -44.9% (active) | -10.6% (active) | -83% (active) | 1.21% (active) | -34.6% (active) | -48.9% (active) | 
CC(=O)c1cc2c(N)c(C(=O)Nc3ccccn3)sc2nc1C | 53.6% | 74.7% | 92.7% | 86.7% | 90.8% | 98.9% | 30.3% | 98.2% | 69.2% | 99.2% | 103% | 89.4% | 99.4% | 48.3% | 92.8% | 92.2% | 74.2% | 94.7% | 94.5% | 
C=C(C)[C@@H]1CCC=C2CC[C@]3(C)[C@H](CC[C@@H]4[C@@]5(C)CCCNC(C)(C)[C@@H]5CC[C@]43C)[C@H]21 | 77.9% | 94.6% | 65.2% | 75.4% | 104% | 78.7% | 101% | 0.148% (active) | -25.7% (active) | -11.9% (active) | 3.48% (active) | 56.4% | 36.7% | 112% | 23.5% | 41.2% | 97.2% | 55.1% | 60.2% | 
C=C1C(=O)O[C@H]2[C@H]1CC/C(COC(=O)c1c[nH]c3ccccc13)=C\CC[C@@]1(C)O[C@@H]21 | -41.3% (active) | -73.3% (active) | -46.5% (active) | -97.6% (active) | -87% (active) | -77.8% (active) | -96.3% (active) | -1.78% (active) | -9.87% (active) | -27.4% (active) | 5% (active) | -25.3% (active) | -90.6% (active) | 68.9% | -56.2% (active) | -94.2% (active) | 3.21% (active) | -4.86% (active) | -49.2% (active) | 
CCCCn1c(=O)c(/C=C/C(=O)/C=C/c2ccc(OC)cc2)cc2cc(Cl)ccc21 | 84% | 91% | 75.9% | 62.8% | 112% | 103% | 91.6% | 44.4% | 3.16% (active) | -18.7% (active) |  | 94.9% | 42.9% | 108% | 59.1% | 19.5% | 90.9% | 42.5% | 69.6% | 29.2%
C=CCn1c(CN2CCN(c3cc4c(cc3F)c(=O)c(C(=O)O)cn4C3CC3)CC2)n[nH]c1=S | 104% | 101% | 104% | 83.7% | 88.9% | 102% | 98.2% | 94.2% | 99.1% | 109% | 100% | 94% | 105% | 108% | 96.2% | 102% | 95% | 99.2% | 103% | 
